Compounds with a hit are over-represented: about 2.3% of the library has one in this group of screens.
MARV entry inh = inhibitors of Marburg virus binding or cell entry; Marburg virus pseudotyped entry inhibition, cell reporter; Potency, µM (titrated, usually from 37.8 µM), most hits filed as inhibitors; actives 1.8% (n = 300,000); AID 540276; calls by dose curve; tested in HEK293 cells
Lassa entry inh = inhibitors of Lassa virus binding or cell entry | Lassa virus pseudotype entry inhibition, cell reporter | AID 540256 | actives 1.2% (n = 300,000) | Potency, µM (top dose mostly 37.9 µM), most hits filed as inhibitors; calls by dose curve; tested in HEK293 cells; also: nearly all actives have a fitted effect of over 50% in size
AMA1 RON2 block = AMA1-RON2 (P. falciparum) interaction inhibition. AlphaScreen AMA1-biotinylated RON2 peptide binding. AID 720542. Potency, µM (doses to about 58.2 µM), most hits filed as inhibitors. actives 0.2% (n = 360,000); also: nearly all actives have a fitted effect of over 45% in size
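AMA1 (3D7) with his tag at 25 nM final met compounds first, then biotinylated RON2 peptide at 25 nM; detection used donor plus acceptor beads, 10 µg/mL apiece, read by AlphaScreen after 30 min at room temperature.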
AmpC inh detg = inhibitors of E. coli AmpC beta-lactamase with detergent | P00811 | AmpC hydrolysis of nitrocefin, absorbance 480 nm, 0.01% Triton | Potency, µM (top dose mostly 114 µM), hits mostly inhibitors | actives 0.041% (n = 370,000) | AID 485294; also: nearly all actives have a fitted effect of over 25% in size
Target sequence (P00811 whole entry, looked up): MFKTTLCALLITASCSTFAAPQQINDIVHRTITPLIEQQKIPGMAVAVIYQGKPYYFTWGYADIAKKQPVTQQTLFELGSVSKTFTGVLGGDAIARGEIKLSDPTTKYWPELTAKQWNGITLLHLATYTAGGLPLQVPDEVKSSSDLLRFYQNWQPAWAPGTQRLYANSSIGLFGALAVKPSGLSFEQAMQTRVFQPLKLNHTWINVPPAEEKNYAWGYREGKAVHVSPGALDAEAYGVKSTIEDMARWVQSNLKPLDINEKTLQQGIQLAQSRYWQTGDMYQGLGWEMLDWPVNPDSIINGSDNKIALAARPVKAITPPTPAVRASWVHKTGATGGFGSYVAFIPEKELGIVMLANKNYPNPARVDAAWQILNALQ
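20 mM phosphate pH 7.0 + 0.01% (detergent screen) or 0.0001% Triton X-100; 5.3 nM AmpC reagent; cpd preinc 15 min RT; nitrocefin (800 uM stock) to start; A480 q20 s × 4 min; Activity was normalised to no-enzyme and no-compound control wells.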
AmpC no deterg = AmpC beta-lactamase inhibition without detergent. P00811. AmpC nitrocefin hydrolysis, absorbance 480 nm, 0.0001% Triton. Potency, µM (doses to about 57.1 µM), usual class: inhibitors. actives 0.52% (n = 330,000); also: nearly all actives have a fitted effect of over 20% in size
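20 mM phosphate pH 7.0 + 0.01% (detergent screen) or 0.0001% Triton X-100; 5.3 nM AmpC reagent; cpd preinc 15 min RT; nitrocefin (800 uM stock) to start; A480 q20 s × 4 min; Activity was normalised to no-enzyme and no-compound control wells.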
Each line names hits and unclear results; the compound was inactive in the other large screens. Unless noted, calls follow the shape of the dose curve; as a rule, active = well fitted curve in the direction sought with a large enough effect; inconclusive = small, poorly fitted or top-dose-only effect, or another doubt; inactive = no such curve, though single readings can be large; an effect the other way counts as inactive or inconclusive.

CCc1ccc(NC(=O)c2noc3c2CCCCC3)cc1	MARV entry inh inconclusive, AmpC inh detg inconclusive
C=CCN1C(=O)/C(=C\C=C2\N(C)c3ccccc3C2(C)C)SC1=S	none
Cc1cc(C)n(C(=O)CSc2nc3ccccc3o2)n1	AmpC inh detg 28µM
Cc1cc(S(=O)(=O)Nc2ccc(C(=O)NCC3(N(C)C)CCCCC3)cc2)ccc1F	none
Cc1ccccc1C(=O)NC(NC(=S)Nc1ccc(S(N)(=O)=O)cc1)C(Cl)(Cl)Cl (stereo not given)	MARV entry inh inconclusive, AmpC no deterg 20µM
CSc1nc2ccc(NC(=O)C3=NNC(=O)CC3)cc2s1	none (no result: MARV entry inh, Lassa entry inh)
O=C(CO/N=C/c1ccc(OC(F)F)cc1)N1CCc2ccccc21	MARV entry inh inconclusive
O=C1NC(=O)N(Cc2ccccc2)C(=O)/C1=C\C=C\c1ccco1	MARV entry inh inconclusive, Lassa entry inh inconclusive
COc1ccc(Br)cc1C(=O)Nc1cccc(-c2nnc(-c3ccco3)o2)c1	MARV entry inh 21µM (no result: AmpC inh detg, AmpC no deterg)
Cc1ccc2c(c1)C(=O)OC(C(=O)Nc1ncc(Cc3ccccc3)s1)C2 (stereo not given)	none (no result: AMA1 RON2 block, AmpC no deterg)
COc1ccc(/C=C/CN2CCCC(C(=O)c3ccc(OC)c(F)c3)C2)cc1 (stereo not given)	MARV entry inh 10µM (no result: Lassa entry inh)
Clc1ccc(-c2nc(-c3ccncc3)no2)c(Cl)c1	none (no result: MARV entry inh, Lassa entry inh, AmpC inh detg, AmpC no deterg)
COc1ccc(C(=O)Nc2ccc(Cl)c(S(=O)(=O)Nc3ccccc3OC)c2)cc1	MARV entry inh 2.8µM, Lassa entry inh inconclusive
N/C(=N\OC(=O)c1ccc(Cl)cc1Cl)c1ccccc1	MARV entry inh inconclusive, Lassa entry inh 8.2µM
Fc1ccc(C2=CCN(C(c3cccs3)c3nnnn3CCc3ccccc3)CC2)cc1 (stereo not given)	Lassa entry inh inconclusive
C=CCN1C(=O)C(Cc2ccc(OCC)cc2)S/C1=N\N=C\c1cccs1 (stereo not given)	Lassa entry inh 11µM, AmpC inh detg inconclusive
CCOC(=O)Cn1c(=O)n(C2CCCCC2)c2nc(-c3ccc(C(C)C)cc3)nc(C(N)=O)c21	none (no result: MARV entry inh, AMA1 RON2 block, AmpC no deterg)
CSc1ncc(C(=O)NCc2ccc(F)cc2)c(-c2ccccc2)n1	none (no result: MARV entry inh, AMA1 RON2 block, AmpC no deterg)
CC[n+]1c(/C=C2/C=C(C)CC(C)C2)sc2ccccc21 (stereo not given)	MARV entry inh inconclusive, Lassa entry inh inconclusive
NS(=O)(=O)c1ccc(CCNC(=O)CSc2ccccc2)cc1	none
Cc1ccc2nc(-c3ccc(Cl)c(NC(=O)c4ccc5c(c4)OCCO5)c3)oc2c1	MARV entry inh inconclusive, Lassa entry inh inconclusive (no result: AMA1 RON2 block, AmpC no deterg)
O=C(Nc1ccc(-c2nc3cccnc3s2)cc1)C1CCCO1 (stereo not given)	MARV entry inh 2.6µM, Lassa entry inh inconclusive
Cc1ccc(Oc2nc3c(c(=O)n(Cc4ccccc4)c(=O)n3C)n2C)cc1C	MARV entry inh inconclusive, Lassa entry inh inconclusive (no result: AMA1 RON2 block, AmpC no deterg)
CN(C)S(=O)(=O)c1cccc(-c2cn3cc(Cl)ccc3n2)c1	MARV entry inh inconclusive
O=C(CSc1n[nH]c(-c2ccccn2)n1)Nc1ccc(F)cc1	MARV entry inh inconclusive, Lassa entry inh 10µM, AmpC inh detg inconclusive
CCOc1ccccc1NC(=O)C(OC(=O)c1ccc(NC(=O)CC#N)cc1)c1ccccc1 (stereo not given)	AmpC no deterg 7.9µM
COc1cc(C(=O)Nc2ccc3oc(-c4ccccc4)nc3c2)cc(OC)c1OC	Lassa entry inh inconclusive (no result: MARV entry inh, AMA1 RON2 block, AmpC no deterg)
O=C(COC(=O)c1ccccc1O)NC12CC3CC(CC(C3)C1)C2	MARV entry inh inconclusive (no result: AmpC inh detg)
O=C(O)Cc1sc(Nc2cccc3ccccc23)nc1-c1ccccc1	none (no result: MARV entry inh, Lassa entry inh)
CC1=CN2C(=N)/C(=C/c3ccc(C)o3)C(=O)N=C2S1	Lassa entry inh 1.3µM
COC[C@@H](OC(C)=O)[C@H]1OCc2ccccc2[C@@H]1C=Cc1ccccc1	none (no result: Lassa entry inh, AMA1 RON2 block, AmpC inh detg, AmpC no deterg)
CC(C)CCNC(=O)/C=C/c1ccc(Br)cc1	MARV entry inh inconclusive, Lassa entry inh 1.6µM, AmpC no deterg inconclusive
CN(C)CCCNc1nccc(-c2c(-c3ccc(F)cc3)nn3cc(C(F)(F)F)ccc23)n1	Lassa entry inh 22.3µM (no result: MARV entry inh, AMA1 RON2 block, AmpC inh detg, AmpC no deterg)
CCn1c(NCc2ccccc2NS(=O)(=O)c2ccc(C)cc2)nc2ccccc21	MARV entry inh 21µM, Lassa entry inh inconclusive
C#CCCCO/N=C1/C[C@@H](O)[C@@H](O)[C@@H]2[C@@H]3C(=O)N(C(C)(C)C)C(=O)[C@H]3CC[C@H]12	none (no result: Lassa entry inh, AMA1 RON2 block, AmpC inh detg, AmpC no deterg)
Cc1cc(NC(=O)CSc2nnc(-c3ccco3)o2)no1	AMA1 RON2 block 28µM (no result: AmpC no deterg)
Cc1cc(C)cc(C(=O)NCC(=O)N2CCN(C(c3ccccc3)c3ccccc3)CC2)c1	MARV entry inh 12.6µM, AmpC inh detg inconclusive

High-throughput results as filed in PubChem.
